Experimental findings from PubChem BioAssay are described below.

A word on the inhibition: it is the change of the read-out against control, counted positive when it falls.

A number with no mark means an inactive call. The rule behind the calls is not given here.

Pantothenate synthetase (Mycobacterium tuberculosis (strain ATCC 25618 / H37Rv)), sequence (P9WIL5 whole entry, looked up): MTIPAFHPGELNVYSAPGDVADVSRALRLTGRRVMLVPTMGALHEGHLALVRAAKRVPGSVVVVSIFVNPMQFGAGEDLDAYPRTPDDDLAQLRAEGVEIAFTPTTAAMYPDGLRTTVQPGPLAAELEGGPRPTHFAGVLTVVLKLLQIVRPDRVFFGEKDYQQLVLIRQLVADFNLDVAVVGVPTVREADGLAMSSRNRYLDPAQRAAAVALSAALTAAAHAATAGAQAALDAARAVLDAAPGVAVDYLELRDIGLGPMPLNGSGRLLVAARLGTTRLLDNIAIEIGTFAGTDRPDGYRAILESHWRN

This assay has as its target Pantothenate synthetase (Mycobacterium tuberculosis (strain ATCC 25618 / H37Rv)) (UniProt P9WIL5). Put plainly: Recombinant Mtb pantothenate synthetase (PanC) inhibitors, coupled enzyme, confirmatory (AID 375).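 Note: 0% = full reaction with vehicle and 100% = no enzyme background.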 Particulars: coupled enzyme assay; at 10 µM, stronger effect = higher value.
Regarding `CCCn1c(SCC(=O)N2CCCc3ccccc32)nnc1-c1ccccn1`, the inhibition was 3%. The figure for `Cc1cc(C)n(-c2nc3c(c(=O)[nH]c(=O)n3C)n2Cc2ccc(F)cc2)n1` is 0%; for `CCCCCC#CCC#CCC#CCC#CCCCC(=O)O` it is 0%; for `CC(=O)O[C@H]1CSC[C@H]1NC(=O)c1ccccc1` it is 0%. As for `Cn1c(=O)c2c(nc(NCCCO)n2CCc2ccccc2)n(C)c1=O`, the figure is 0%; as for `COc1cccc(CNC(=O)C2CCN(C(=O)N(C)C)CC2)c1`, 2%; as for `COc1ccc(Nc2nc(OC)nc(N3CCN(c4ccc(OC)cc4)CC3)n2)cc1`, 1%. As for `C=CCNC(=O)C1CC(=O)N(c2ccc(OCC(=O)Nc3ccc(OC)cc3)cc2)C1` (centres undefined), the figure is 0%. For the compound `Cc1cccc(Cc2nnc(NC(=O)c3cccc(S(=O)(=O)N4CCOCC4)c3)s2)c1`, the inhibition is 0%. The figure for `Fc1ccccc1-c1nc(-c2ccccc2)no1` is 5%.

As to `COc1ccccc1NC(=O)CSc1nnc(Cn2nnc(-c3ccccc3)n2)n1-c1ccccc1`, the inhibition was 0%. The figure for `Cc1cc(C)c2c(n1)sc1c(N3CCOCC3)ncnc12` is 5%.

Turning to `CCOC(=O)CSc1nnc(CNC(=O)c2cccs2)n1-c1cc(OC)ccc1OC`, the inhibition was 1%. The figure for `O=C(COc1ccccc1Cl)NCCCN1CCOCC1` is 0%; for `CCc1ccccc1OCCCCCNCCO` it is 3%. Regarding `CCOc1ncccc1C(=O)OCC(=O)Nc1ncc(C(F)(F)F)cc1Cl`, the inhibition was 1%.

In the case of `CCCSCCCNC(=O)Cn1cc2c(n1)CCC(C)C2` (centres undefined), the inhibition was 2%. Regarding `CCOc1cccc(OCCOCCN2CCCC2)c1`, the inhibition is 8%. As for `CCn1c(=O)cc(SCC(=O)NCCN2CCN(Cc3ccccc3)CC2)c2ccccc21`, the inhibition was 0%. In the case of `CN(Cc1ccccc1)C(=O)c1ccc2c(c1)OCO2`, the inhibition was 0%. As for `CC(O)c1n(C)c(Cl)c[n+]1C` (centres undefined), the inhibition is 3%. Turning to `CCOC(=O)CNC(=O)Cn1cnc2c(nnn2-c2cccc(Cl)c2)c1=O`, the inhibition was 0%. As to `O=C(Nc1ccccc1C(=O)NCCCn1ccnc1)c1ccccc1`, the inhibition is 3%. As for `CC(=O)Oc1ccc(-c2ccc(C(=O)O)cc2)cc1`, the figure is 4%; as for `CCOC(=O)N1CCN(S(=O)(=O)c2ccc(F)c(C(=O)Nc3cc(C)cc(C)c3)c2)CC1`, 7%; as for `CCCC(=O)Nc1nnc(Sc2ccc(N(C)C)cc2)s1`, 0%. The figure for `CCSC1=NCN(CCCC(=O)O)CN1` is 0%; for `Cc1ccc(CCNC(=O)C2CCCN2S(=O)(=O)c2ccc3c(c2)CCC(=O)N3)cc1` (centres undefined) it is 6%. As for `C=CCNC(=O)c1cccc(Br)c1`, the figure is 8%. As to `Cc1cccc2c1N(CC(=O)OC(C)C)C(=O)C2=O`, the inhibition was 0%. The figure for `COc1ccc(Cl)c(N2CCN(CCCNC(=O)Nc3ccc(C)cc3)CC2)c1` is 0%. The figure for `COc1cccc(OCCSc2nnc3sc4ccccc4n23)c1` is 0%; for `CC1(C)C(c2ccccc2)=NC(c2ccccc2)N1O` (centres undefined) it is 3%. Consider `COc1ccc(C2CC(c3cccc(C)c3)n3ncnc3N2)cc1` (centres undefined), for which the inhibition is 0%. As for `CN/C=C1\C(=O)C(C)(C)Oc2ccc3ccc(=O)oc3c21`, the figure is 9%; as for `CCC1CCCCN1S(=O)(=O)c1ccc(C(=O)Nc2nnc(-c3ccccc3Cl)o2)cc1` (centres undefined), 4%. As for `COc1cccc(CN2CCN(C(=O)CC(C)C)CC2)c1`, the figure is 6%. The figure for `COc1cc(OC)cc(-c2nnc(SCC(=O)Nc3cc(C)on3)o2)c1` is 2%; for `Cc1cc(C)c2c(=O)[nH]c(=O)n(Cc3ccccc3)c2n1` it is 0%.
